Bioassay records (PubChem BioAssay)
Most compounds without a hit are left out; they make up all but 1.8% or so of the library.
S aureus QS inh – S. aureus quorum sensing inhibitors, primary screen, RNAIII-GFP reporter, flow cytometry | inhibition, % at 2 µM | S. aureus RN6390 RNAIII-GFP reporter, AIP-induced, flow cytometry 3 h | AID 527, 2006 | hit rate 0.3% among 24,000;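 active = share of bacteria positive for the green fluorescent reporter and its mean brightness both inhibited by 50% or more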
26S disassembly – inhibitors of ATP-driven 26S proteasome dissociation, primary screen, biochemical, bead-based flow cytometry, GFP-tagged proteasome; inhibition of disassembly, % (concentration not given with the values); anti-FLAG beads, GFP-proteasome disassembly; hit rate 0.2% among 24,000;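 active = inhibition of disassembly above about 33%, limit read from the data; inconclusive = likely self-fluorescent, control bead median signal at least 40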;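 also: higher percent means more bead fluorescence retained so stronger block of disassembly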
LNCaP diff act – activators of LNCaP prostate cell differentiation, primary screen, flow cytometry side scatter; 4 d; side scatter shift, % at 10 µM; hit rate 0.56% among 24,000;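 active = side scatter shift above 30%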;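 also: androgen-responsive LNCaP prostate cancer cells in charcoal-stripped serum medium; higher shift means more granular cells and more differentiation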
VLA-4 agonist – enhancers of LDV-FITC binding to VLA-4 integrin, primary screen, Jurkat cells, flow cytometry. activation, % at 10 µM (by protocol). 24,000 tested, under 10 active. AID 528, 2006;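 active = fluorescent ligand binding to cells raised by more than 40% of the manganese-induced maximum; inconclusive = compound's own fluorescence above 85% of the ligand control signal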
Target sequence (P13612 whole entry, looked up): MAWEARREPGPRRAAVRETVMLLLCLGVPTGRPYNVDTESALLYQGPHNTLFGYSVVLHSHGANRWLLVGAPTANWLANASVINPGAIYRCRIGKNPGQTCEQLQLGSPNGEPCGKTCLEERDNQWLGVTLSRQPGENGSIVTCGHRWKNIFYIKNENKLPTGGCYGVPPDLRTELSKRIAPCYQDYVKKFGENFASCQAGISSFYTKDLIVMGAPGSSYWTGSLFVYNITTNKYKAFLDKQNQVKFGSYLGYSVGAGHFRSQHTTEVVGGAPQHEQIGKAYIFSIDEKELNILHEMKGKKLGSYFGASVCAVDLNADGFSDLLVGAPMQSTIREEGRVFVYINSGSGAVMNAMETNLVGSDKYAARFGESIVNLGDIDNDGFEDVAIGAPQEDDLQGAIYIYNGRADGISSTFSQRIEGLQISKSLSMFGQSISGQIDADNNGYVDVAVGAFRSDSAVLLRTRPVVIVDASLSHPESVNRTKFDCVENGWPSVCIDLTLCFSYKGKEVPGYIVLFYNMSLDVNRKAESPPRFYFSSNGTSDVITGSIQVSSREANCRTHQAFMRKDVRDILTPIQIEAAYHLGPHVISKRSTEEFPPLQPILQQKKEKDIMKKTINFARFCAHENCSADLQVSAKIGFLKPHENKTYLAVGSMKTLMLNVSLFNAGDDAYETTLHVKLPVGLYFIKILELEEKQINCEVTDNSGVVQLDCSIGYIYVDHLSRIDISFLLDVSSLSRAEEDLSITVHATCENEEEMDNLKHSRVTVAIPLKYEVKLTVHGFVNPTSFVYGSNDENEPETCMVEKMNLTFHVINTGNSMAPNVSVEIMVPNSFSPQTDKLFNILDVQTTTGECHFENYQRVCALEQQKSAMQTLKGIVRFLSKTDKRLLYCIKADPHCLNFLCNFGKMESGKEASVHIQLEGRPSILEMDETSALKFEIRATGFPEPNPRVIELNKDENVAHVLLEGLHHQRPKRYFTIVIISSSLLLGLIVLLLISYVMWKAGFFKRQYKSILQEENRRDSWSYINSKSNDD
VLA-4 antagonist – inhibitors of LDV-FITC binding to Mn2+-activated VLA-4, primary screen, Jurkat cells; hit rate 0.2% among 24,000; inhibition, % at 10 µM (by protocol); LDV-FITC binding with Mn2+, flow cytometry; 100% = Mn2+-driven binding gain fully reversed;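 active = inhibition above 50%; inconclusive = compound itself fluorescent, judged against control cell fluorescence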
Jurkat autofluor – compound autofluorescence on Jurkat cells, primary screen, artefact control for VLA-4 allosteric ligand project, cell-based, flow cytometry; active compounds read high; 1 = vehicle-only cell background; fluorescence ratio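 (tested at 10 µM compound in the well)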; hit rate 0.61% among 24,000; AID 576, 2007;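 active = fluorescence ratio above 2.44, which is 1 plus 3 SD of all ratios; inconclusive = signal too bright to measure linearly, ratio around 10 or more; inactive = fluorescence ratio below 2.44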;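 also: green fluorescence of cells measured with 488 nm excitation and 530 nm emission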
Hits are given with their value; 0 = inactive; ? = inconclusive; - = no result given.

SMILES	S aureus QS inh	26S disassembly	LNCaP diff act	VLA-4 agonist	VLA-4 antagonist	Jurkat autofluor
CCN(CC)CCCNc1oc(-c2cccc(Cl)c2)nc1C#N	0	0	32	0	0	0
O=C(Nc1ncc(Br)s1)C(Cc1ccccc1)n1cccc1 (stereo not given)	0	0	0	?	?	0
Cc1ccc(-c2noc(CCC(=O)NCCCN3CCN(c4cccc(Cl)c4)CC3)n2)cc1	0	0	44.0	?	?	0
NC1=CC(=O)c2cccc3cccc1c23	0	0	0	?	?	3.49
CSc1nnc2n(CCc3ccccc3)c(=O)c3c4c(sc3n12)CCCC4	0	0	0	0	0	0
O=C1CS/C(=N\C(=O)N2c3ccccc3Sc3ccccc32)N1	87.3	0	0	0	0	0
COc1ccc(CCNc2oc(COc3ccccc3F)nc2C#N)cc1	0	48.5	0	0	0	0
c1ccc2c(c1)nc(NCC1CCCO1)c1nnnn12 (stereo not given)	0	0	0	?	?	5
CC(C)N1CCC2(CC1)N=C(c1ccc3c(c1)OCO3)CC(c1cc(Cl)ccc1O)N2 (stereo not given)	0	0	34	0	0	0
CCCSc1nnc(Cn2c(=O)sc3ccccc32)n1-c1ccccc1	0	0	0	0	0	0
COC(=O)c1ccccc1NC(=O)CN1CCC(n2nnc3cc(F)ccc32)CC1	0	0	30.0	0	0	0
CCOc1ccc(S(=O)(=O)N2CCc3ccccc3C2)cc1	0	0	0	?	?	3.2
CCN(CCCNC(=O)CN(C)S(=O)(=O)c1ccc2c(c1)CCC(=O)N2)c1cccc(C)c1	0	0	0	0	0	0
Cn1cnc(S(=O)(=O)NCc2cccs2)c1	0	0	0	0	0	0
CCOC(=O)C1CCN(C(=O)c2sc3nc(-c4ccccc4)cn3c2C)CC1	0	0	0	?	?	2.8
O=C(NC(C(=O)c1ccccc1)n1ccc(=O)[nH]c1=O)c1ccccc1 (stereo not given)	0	0	0	0	0	0
CCCCCNC(=O)CCCCn1c(=O)[nH]c2cc(OCC)c(OCC)cc2c1=O	0	0	0	0	78	0
O=C1c2ccccc2-c2nccnc21	0	0	0	0	0	0
CCOC(=O)Cn1c(=O)oc2cc(S(=O)(=O)N3CCC(N4CCCCC4)CC3)ccc21	0	0	0	0	0	0
Cc1ccc(-c2noc(CCC(=O)NCCCN3CCN(c4ccc(F)cc4)CC3)n2)cc1	0	0	38.0	?	?	0
CCN1CCN(C(=O)C2c3cc(OC)c(OC)cc3C(=O)N(C)C2c2ccc(SC)cc2)CC1 (stereo not given)	0	0	0	0	0	0
S=C(c1ccc(N2CCOCC2)cc1)N1CCCCC1	0	0	0	0	0	0
Cc1ccc(C(=O)C2CCN(CC(=O)Nc3ccc4c(c3)OCCO4)CC2)cc1	0	-	-	-	-	-
COc1ccc(C2C(C(C)=O)=C(C)N=c3s/c(=C/c4ccc5c(c4)OCO5)c(=O)n32)cc1 (stereo not given)	0	0	0	0	0	0
CCOc1ccc(N(CC(=O)N2CC=C(c3ccccc3)CC2)S(=O)(=O)c2c(C)noc2C)cc1	53.1	0	0	0	0	0
SMILES	S aureus QS inh	26S disassembly	LNCaP diff act	VLA-4 agonist	VLA-4 antagonist	Jurkat autofluor
CCN(CCNC(=O)C1CCN(Cc2nc(-c3cccc(Cl)c3)oc2C)CC1)c1ccccc1	0	0	0	?	?	0
Cc1cccn2c(=O)c3cc(C#N)c(=NC(=O)c4ccncc4)n(Cc4ccco4)c3nc12	0	0	0	?	?	4.14
COc1ccc(-c2noc(CCC(=O)NCCCN3CCC(C)CC3)n2)cc1	0	0	0	0	0	0
CC(=O)C1=C(C)N=c2s/c(=C/c3ccc4c(c3)OCO4)c(=O)n2C1c1ccc(N(C)C)cc1 (stereo not given)	0	0	0	?	?	8.5
Cc1ccc(CN2CCSc3ccc(C(=O)N4CCN(c5ncccn5)CC4)cc32)cc1	0	0	44	0	0	0
CCN1CCN(c2ncc(C(=O)Nc3ccccc3C(=O)OC)c3ccccc23)CC1	0	0	0	0	0	0
COC(=O)c1cccnc1-n1c(=O)c2cccnc2n(Cc2cccc(OC)c2)c1=O	0	0	0	0	0	0
Cc1ccc(N2CCN(C(=S)c3ccc(N(C)C)cc3)CC2)cc1	0	0	0	?	?	3.5
COC(=O)c1ccc2c(c1)N(Cc1nc(-c3cccc(Cl)c3)oc1C)C(=O)C1CCCN21 (stereo not given)	0	81.4	0	0	0	0
Cn1c(=O)c2c3c(sc2n2c(SCc4ccccc4)nnc12)CCCC3	64	0	0	0	0	0
CN1CC=C2C(C#N)=C(N)C(C#N)(C#N)C(Cc3ccccc3)C2C1 (stereo not given)	0	0	0	?	?	2.59
COc1cc(NC(=O)c2cc(C)on2)cc(OC)c1OC	0	0	0	0	0	0
CCOc1ccc(C(CC(=O)O)NC(=O)C23CC4CC(CC(C4)C2)C3)cc1 (stereo not given)	-	-	-	0	111.0	0
O=C(NCCN1CCc2ccccc2C1)Nc1ccc(F)cc1	0	0	0	0	0	0
COC(=O)c1ccc2c(c1)N(Cc1nc(-c3ccc(Cl)cc3)oc1C)C(=O)C1CCCN21 (stereo not given)	0	137.8	0	0	0	0
CC1CCN(CCNC(=O)c2ccc3c(=O)n(CCc4ccccc4)c(=O)[nH]c3c2)CC1	0	0	0	0	0	0
COc1ccc(N2CCN(CCNC(=O)CCS(=O)(=O)c3cccc4nsnc34)CC2)cc1	0	0	0	0	0	0
COc1ccc(-c2oc3ncn(CCN4CCOCC4)c(=N)c3c2-c2ccc(OC)cc2)cc1	53	0	34	0	0	0
COC(=O)c1cc(-c2ccccc2)sc1NC(=O)c1cc(C)on1	0	0	35	0	0	0
CC(C)CCSc1nnc(Cn2c(=O)sc3ccccc32)n1C	0	0	0	?	?	0
CCN1CCN(C(c2cccs2)C(C)NC(=O)c2ccccc2F)CC1 (stereo not given)	0	0	0	0	0	0
COC(=O)c1ccc(CSc2nc3c(cnn3-c3ccc(F)cc3)c(=O)[nH]2)o1	0	0	0	0	0	0
Cc1cc(N2CCC(N(C)C3CCCC3)CC2)nc2cc(O)ccc12	0	0	44.0	?	?	0
CCOC(=O)c1ccc(NC(=O)Nc2ccc3c4c(cccc24)C(=O)N3CC)cc1	0	0	0	?	?	3.11
COc1ccc(S(=O)(=O)C(C#N)c2nc3ccccc3nc2N2CCCC(C)C2)cc1 (stereo not given)	0	0	0	?	?	2.95
Cc1cc(C)nc(N2CCC(C(=O)NCc3cccc(C(F)(F)F)c3)CC2)n1	0	0	0	0	0	0
